Data taken from PubChem BioAssay (NCATS).
Records with an inconclusive call do not appear. Calls of active or inactive are those of the source. Calls follow the shape of the dose curve; as a rule, active = well fitted curve in the direction sought with a large enough effect; inconclusive = small, poorly fitted or top-dose-only effect, or another doubt; inactive = no such curve, though single readings can be large; an effect the other way counts as inactive or inconclusive.

Tests used:
[1] = Quantitative High-Throughput drug screen in 47 multiple myeloma cell lines against the NCATS MIPE library collection: EJM_DSMZ cell viability assay (AID 1918926; also: nearly all actives have a fitted effect of over 30% in size)
Method in brief: (§1)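 Myeloma cell lines, 500 cells per well, exposed to MIPE 4.0 library compounds for 48 h at 37C, 5% CO2. Viability from ATP by CellTiter-Glo luminescence; normalised to DMSO (100%) and media-only (0%) wells.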

[2] = Quantitative High-Throughput drug screen in 47 multiple myeloma cell lines against the NCATS MIPE library collection: ARD_JJKsccE7 cell viability assay (AID 1918929)
Method in brief: as §1

[3] = Quantitative High-Throughput drug screen in 47 multiple myeloma cell lines against the NCATS MIPE library collection: Karpas620_DSMZ cell viability assay (AID 1918959); also: nearly all actives have a fitted effect of over 30% in size
Method in brief: (§2)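 CellTiter-Glo luminescence (ATP) after 48 h compound exposure, 37C/5% CO2; 500 cells/well; MIPE 4.0 approved/investigational drugs pinned in; DMSO = 100%, media only = 0% viability.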

[4] = Quantitative High-Throughput drug screen in 47 multiple myeloma cell lines against the NCATS MIPE library collection: KMS12PE_JCRB cell viability assay (AID 1918972); also: nearly all actives have a fitted effect of over 30% in size
Method in brief: (§3)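 Myeloma cells (500 per well) were exposed to MIPE 4.0 compounds by pin transfer and incubated 48 hours at 37C, 5% CO2. Viability was read as ATP by CellTiter-Glo luminescence, normalised to DMSO (100%) and media-only (0%) wells.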

[5] = Quantitative High-Throughput drug screen in 47 multiple myeloma cell lines against the NCATS MIPE library collection: KMS20_JCRB cell viability assay (AID 1918973); also: nearly all actives have a fitted effect of over 45% in size
Method in brief: as §1

[6] = Quantitative High-Throughput drug screen in 47 multiple myeloma cell lines against the NCATS MIPE library collection: KMM1_JCRB cell viability assay (AID 1918960); also: nearly all actives have a fitted effect of over 30% in size;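 as to viability (% of DMSO): 100% = DMSO-treated cells and 0% = medium-only wells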
Method in brief: (§4)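 Luminescence from CellTiter-Glo, taken after 5 min at room temperature, reports cellular ATP as viability. Cells (500 per well) had been treated 48 h at 37 °C with MIPE 4.0 compounds, scaled between DMSO and medium-only controls.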

[7] = Quantitative High-Throughput drug screen in 47 multiple myeloma cell lines against the NCATS MIPE library collection: JIM3_ECACC cell viability assay (AID 1918963; also: nearly all actives have a fitted effect of over 35% in size)
Method in brief: as §2

[8] = Quantitative High-Throughput drug screen in 47 multiple myeloma cell lines against the NCATS MIPE library collection: H1112_PLB cell viability assay (AID 1918967; also: nearly all actives have a fitted effect of over 30% in size)
Method in brief: as §1

[9] = Quantitative High-Throughput drug screen in 47 multiple myeloma cell lines against the NCATS MIPE library collection: KMS27_JCRB cell viability assay (AID 1918970); also: nearly all actives have a fitted effect of over 30% in size
Method in brief: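 CellTiter-Glo luminescence after 48 h drug exposure at 37 °C; 500 cells/well, 1536-well format, pin-tool compound addition; DMSO = 100%, media-only = 0% viability.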

[10] = Quantitative High-Throughput drug screen in 47 multiple myeloma cell lines against the NCATS MIPE library collection: KMS12BM_JCRB cell viability assay (AID 1918971); also: nearly all actives have a fitted effect of over 35% in size
Method in brief: (§5)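 We plated 500 myeloma cells per well, pinned in MIPE 4.0 compounds, and incubated for 48 hours at 37C. ATP was then quantified with CellTiter-Glo, with DMSO and media-only wells defining 100% and 0%.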

[11] = Quantitative High-Throughput drug screen in 47 multiple myeloma cell lines against the NCATS MIPE library collection: KMS26_JCRB cell viability assay (AID 1918975); also: nearly all actives have a fitted effect of over 45% in size
Method in brief: as §5

[12] = Quantitative High-Throughput drug screen in 47 multiple myeloma cell lines against the NCATS MIPE library collection: ARP1_JJKsccF8 cell viability assay (AID 1918928; also: nearly all actives have a fitted effect of over 40% in size)
Method in brief: as §4

[13] = Quantitative High-Throughput drug screen in 47 multiple myeloma cell lines against the NCATS MIPE library collection: INA6_PLB cell viability assay (AID 1918965; also: nearly all actives have a fitted effect of over 55% in size)
Method in brief: as §3

[14] = Quantitative High-Throughput drug screen in 47 multiple myeloma cell lines against the NCATS MIPE library collection: JJN3_DSMZ cell viability assay (AID 1918966; also: nearly all actives have a fitted effect of over 50% in size)
Method in brief: as §1

[15] = Quantitative High-Throughput drug screen in 47 multiple myeloma cell lines against the NCATS MIPE library collection: Karpas25_ECACC cell viability assay (AID 1918968; also: nearly all actives have a fitted effect of over 35% in size)
Method in brief: as §1

[16] = Quantitative High-Throughput drug screen in 47 multiple myeloma cell lines against the NCATS MIPE library collection: JIM1_ECACC cell viability assay (AID 1918964)
Method in brief: as §1

[17] = Quantitative High-Throughput drug screen in 47 multiple myeloma cell lines against the NCATS MIPE library collection: KHM11_PLB cell viability assay (AID 1918962); also: nearly all actives have a fitted effect of over 35% in size
Method in brief: as §2

[18] = Quantitative High-Throughput drug screen in 47 multiple myeloma cell lines against the NCATS MIPE library collection: AMO1_DSMZ cell viability assay (AID 1918927; also: nearly all actives have a fitted effect of over 30% in size)
Method in brief: as §1

[19] = Quantitative High-Throughput drug screen in 47 multiple myeloma cell lines against the NCATS MIPE library collection: Karpas417_ECACC cell viability assay (AID 1918961); conditions: Karpas417 myeloma viability, CellTiter-Glo ATP luminescence, 48 h; viability (% of DMSO): at 45.8 µM (top of the series) unless noted
Method in brief: as §3

[20] = Quantitative High-Throughput drug screen in 47 multiple myeloma cell lines against the NCATS MIPE library collection: KMS21BM_JCRB cell viability assay (AID 1918974); conditions: ATP luminescence, 48 h; viability: at 45.8 µM (top of the series) unless noted
Method in brief: as §1
Potency is read from the fitted curve at half-maximal effect.

N#Cc1ccc(C(c2ccc(C#N)cc2)n2cncn2)cc1
active: Potency [2] 6.62 µM | Potency [3] 18.7 µM
inactive: Potency [1] | Potency [4] | Potency [5]

c1ccc(-c2nn3c(c2-c2ccnc4cc(OCCN5CCOCC5)ccc24)CCC3)nc1
inactive: Potency [1] | Potency [2] | Potency [3] | Potency [6] | Potency [7] | Potency [9] | Potency [5] | Potency [11]
active: Potency [8] 4.18 µM | Potency [10] 26.4 µM

Cc1cc2c(C(C)C)c(O)c(O)c(C=O)c2c(O)c1-c1c(C)cc2c(C(C)C)c(O)c(O)c(C=O)c2c1O
inactive: Potency [6]
active: Potency [1] 20.9 µM | Potency [12] 10.5 µM | Potency [3] 8.33 µM | Potency [7] 8.33 µM | Potency [13] 9.35 µM | Potency [14] 18.7 µM | Potency [8] 18.7 µM | Potency [15] 5.9 µM | Potency [9] 6.62 µM | Potency [10] 14.8 µM | Potency [4] 7.43 µM | Potency [5] 11.8 µM | Potency [11] 14.8 µM

CC(C)OC(=O)C1=CN(C(=O)c2ccc(F)c(F)c2)CC(C)(C)c2c1[nH]c1ccccc21
inactive: Potency [1] | Potency [12] | Potency [2] | Potency [6] | Potency [8] | Potency [15] | Potency [9] | Potency [5] | Potency [11]

CS(=O)(=O)c1ccc(C(=O)Nc2ccc(Cl)c(-c3ccccn3)c2)c(Cl)c1
active: Potency [13] 4.18 µM | Potency [15] 9.35 µM
inactive: Potency [1] | Potency [12] | Potency [2] | Potency [3] | Potency [6] | Potency [16] | Potency [14] | Potency [11]

NCCCC(N)(C(=O)O)C(F)F (stereo unspecified)
inactive: Potency [1] | Potency [3] | Potency [17] | Potency [9] | Potency [10] | Potency [4]
active: Potency [7] 13.2 µM | Potency [14] 20.9 µM | Potency [15] 0.166 µM

NC(=O)c1ccc(-c2nc(-c3ccc4c(c3)OCCO4)c(-c3ccccn3)[nH]2)cc1
active: Potency [12] 4.18 µM
inactive: Potency [1] | Potency [7] | Potency [8] | Potency [10]

Nc1nccc(-c2ccc3noc(-c4ccc(Cl)cc4)c3c2)n1
inactive: Potency [1] | Potency [3] | Potency [8] | Potency [15] | Potency [9]

Cc1cc(Nc2nc(N[C@@H](C)c3ncc(F)cn3)ncc2Cl)n[nH]1
inactive: Potency [6]
active: Potency [1] 2.64 µM | Potency [7] 8.33 µM | Potency [13] 5.26 µM | Potency [14] 18.7 µM | Potency [8] 3.32 µM

C[C@]1(c2nc3c(C(N)=O)cccc3[nH]2)CCCN1
inactive: Potency [1] | Potency [12] | Potency [2] | Potency [3] | Potency [6]

CCOc1cc(C(=O)Nc2ccc(Cl)c(-c3nc4ccccc4[nH]3)c2)cc(OCC)c1OCC
inactive: Potency [11]
active: Potency [1] 13.2 µM | Potency [3] 13.2 µM | Potency [13] 11.8 µM | Potency [15] 10.5 µM | Potency [5] 1.48 µM

CCCCCCCc1ccc(CCc2cccc(O)c2C(=O)O)cc1
active: Potency [7] 20.9 µM | Potency [15] 20.9 µM | Potency [10] 0.332 µM
inactive: Potency [1] | Potency [18] | Potency [3] | Potency [16] | Potency [4]

O=C1CCc2cc(OCCCCc3nnnn3C3CCCCC3)ccc2N1
active: viability (% of DMSO) [19] 113%
inactive: Potency [1] | Potency [18] | Potency [3] | Potency [6] | Potency [7] | Potency [16] | Potency [9] | Potency [4]

Cn1cc(-c2ccc3nnc(C(F)(F)c4ccc5ncccc5c4)n3n2)cn1
inactive: Potency [1] | Potency [3] | Potency [5]
active: Potency [18] 13.2 µM | Potency [14] 0.0264 µM | Potency [15] 18.7 µM | Potency [10] 23.5 µM | Potency [4] 20.9 µM

Cc1[nH]c(=O)c(C#N)cc1-c1ccncc1
active: Potency [18] 23.5 µM | Potency [7] 18.7 µM | Potency [13] 14.8 µM | Potency [15] 9.35 µM | Potency [9] 1.32 µM
inactive: Potency [1] | Potency [3] | Potency [17] | Potency [10] | Potency [11]

Cn1cnc([N+](=O)[O-])c1Sc1ncnc2nc[nH]c12
inactive: Potency [1] | Potency [19] | Potency [10]
active: Potency [2] 1.18 µM | Potency [6] 2.96 µM | Potency [13] 5.26 µM | Potency [8] 10.5 µM | Potency [15] 16.6 µM

Cc1n[nH]c(C)c1Cc1sc2c(c1C(=O)N1C[C@H](O)CO1)c(=O)n(C)c(=O)n2CC(C)C
active: Potency [6] 0.0118 µM | Potency [19] 0.0209 µM | Potency [10] 2.64 µM
inactive: Potency [1] | Potency [12] | Potency [2] | Potency [3] | Potency [17] | Potency [7] | Potency [16] | Potency [8] | Potency [15]

CCC(C)n1ncn(-c2ccc(N3CCN(c4ccc(OC[C@H]5CO[C@](Cn6cncn6)(c6ccc(Cl)cc6Cl)O5)cc4)CC3)cc2)c1=O (stereo partly specified)
inactive: Potency [3] | Potency [7] | Potency [13] | Potency [8] | Potency [15]
active: Potency [1] 2.96 µM | Potency [10] 3.32 µM

Nc1nc2c(ncn2COCCO)c(=O)[nH]1
inactive: Potency [1] | Potency [12] | Potency [3] | Potency [6] | Potency [7] | Potency [9] | Potency [5] | Potency [11]

CN(C)c1ccc(Nc2nc(N)n(C(=O)c3c(F)cccc3F)n2)cc1
active: Potency [1] 20.9 µM | Potency [18] 4.69 µM | Potency [6] 11.8 µM | Potency [19] 1.66 µM | Potency [17] 20.9 µM | Potency [7] 16.6 µM | Potency [16] 18.7 µM | Potency [13] 1.87 µM | Potency [14] 20.9 µM | Potency [15] 26.4 µM | Potency [9] 23.5 µM | Potency [4] 16.6 µM | Potency [20] 2.35 µM

CC(C)(C)OC(=O)CN(Cc1ccc(Cl)cc1)Cc1ccc([N+](=O)[O-])s1
inactive: Potency [1] | Potency [2] | Potency [3] | Potency [6] | Potency [9] | Potency [4] | Potency [5]
active: Potency [7] 16.6 µM | Potency [14] 10.5 µM
